Screening data as filed in PubChem BioAssay.
hcDAF-12 act: activates DAF-12 receptor from parasite H. contortus. AID 652067. activation, % at 6.8 µM. HEK293 hcDAF-12 lit1-tk-luc reporter, luminescence; 0% DMSO, 100% Δ7-dafachronic acid. 370,000 tested, 1.4% active;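 active = activation above the mean of all tested compounds plus 3 SD, cut at about 5.5% in these data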;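 note: 100% = response to 3 µM Δ7-dafachronic acid high control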
DAX1 inh-1: NR0B1 (DAX1) inhibition. P51843. HEK293 Gal4-DAX1 luciferase reporter, luminescence. inhibition, % at 6.75 µM. 340,000 tested, 0.99% active. AID 504766;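 active = inhibition above the mean over all tested compounds plus 3 SD, cut at about 4.2% in these data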;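 note: 0% = DAX1-transfected cells with DMSO and 100% = empty-vector control cells with DMSO; inhibition shows as a rise in luminescence from relieved DAX1 repression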
Target sequence (P51843 207-470 limits assumed): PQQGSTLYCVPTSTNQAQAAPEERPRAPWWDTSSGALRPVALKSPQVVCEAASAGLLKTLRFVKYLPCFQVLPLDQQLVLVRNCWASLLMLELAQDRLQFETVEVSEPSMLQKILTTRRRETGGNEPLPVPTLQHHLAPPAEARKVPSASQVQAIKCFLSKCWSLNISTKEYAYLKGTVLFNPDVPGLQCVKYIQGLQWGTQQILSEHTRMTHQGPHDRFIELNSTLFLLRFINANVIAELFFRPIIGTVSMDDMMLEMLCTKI
ssDAF12 agonist: activators of S. stercoralis DAF-12 nuclear receptor; HEK293 ssDAF-12/GRIP1 lit1-tk-luc reporter, luminescence; % of 3 µM dafachronic acid response; activation, % at 6.8 µM; 370,000 tested, 1% active; AID 652126;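 active = activation above the mean over all tested compounds plus 3 SD, cut at about 0.9% in these data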;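 note: 0% = DMSO-only wells and 100% = 3 µM delta7-dafachronic acid wells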
hgDAF12 agonist: agonists of H. glycines DAF-12 nuclear receptor; HEK293 GAL4-hgDAF12 UAS-luciferase reporter, agonist luminescence; normalized to butyrate control; activation, % at 6.8 µM; 370,000 tested, 1.8% active;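 active = activation above a cutoff set at the mean of all screened compounds plus 3 SD, cut at about 10% in these data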;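 note: 0% = DMSO wells and 100% = sodium butyrate wells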
DAX1 inh-2: blocks DAX1 repression of SF-1 activated StAR promoter; HEK293T StAR-luciferase reporter, SF-1/DAX-1 repression relief; inhibition, % at 6.8 µM; 370,000 tested, 1.1% active; AID 652010;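 active = inhibition above the mean over all tested compounds plus 3 SD, cut at about 3.6% in these data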;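 note: 0% = DAX-1 cells with DMSO and 100% = cells lacking DAX-1 with DMSO; higher inhibition means more luminescence from relief of DAX-1 repression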
* = called active by the depositor; / = not tested or not shown. Shown are actives, neighbours in structure and some others; about 4.1% of the full set was active somewhere.

SMILES	hcDAF-12 act	DAX1 inh-1	ssDAF12 agonist	hgDAF12 agonist	DAX1 inh-2
Cc1cc(=O)c(C(=O)Nc2ccc(N3CCOCC3)cc2N2CCOCC2)nn1-c1ccccc1Cl	0	1	-1	1	0
Cc1nc2ccccn2c1P(=O)(c1ccccc1)c1ccccc1	-1	/	-2	2	/
COc1cc(C(=O)Nc2ccc(S(=O)(=O)Nc3cc(C)nc(C)n3)cc2)cc(OC)c1OC	0	6.4*	-1	-2	1
CCN1C(=O)N(C(C)=O)[C@H]2C[C@H](C(=O)N3CCCC3)[C@H](C)[C@H](c3ccccc3)C[C@H]21	-1	/	-1	0	1
CC(=O)c1cc(-c2cccc(C#N)c2)c(=O)n2c1CCC2	-1	/	-1	-1	0
CC1=NN(C(N)=S)C(=O)C1N=Nc1ccc(S(N)(=O)=O)cc1 (centres undefined)	-1	1	-2	-3	-1
CS(=O)(=O)c1ccc2nc(NC(=O)c3cccc([N+](=O)[O-])c3)sc2c1	3	1	0	11*	0
Cc1cc([N+](=O)[O-])nn1CC(=O)N(C)C1CCCCC1	6.3*	2	1	0	0
COc1ccc(C(=O)Cc2nnc(C)s2)cc1	4	4.8*	-1	5	1
Cc1ccc(CNC[C@@]23CO[C@H](c4ccc(Cl)cc4)N2[C@@H](c2ccc(Cl)cc2)SC3)o1	-3	/	-1	-1	0
O=C(Nc1ncccc1O)c1ccc(Cl)c(S(=O)(=O)N2CCCCCC2)c1	-1	-1	-1	-1	1
Cc1cc(NS(=O)(=O)c2ccc(NC(=S)NCc3ccccc3)cc2)no1	-1	6.5*	-1	0	0
C[C@@H]1CN([C@@H](C)CO)C(=O)CCCn2cc(nn2)CO[C@H]1CN(C)C(=O)C1CCCCC1	0	/	-1	-1	0
CCn1c(CC(=O)Nc2ccc(F)cc2)nnc1SCC(=O)NC1CCCC1	1	4.8*	-1	-2	0
CN(/C=C/C(=C\C=[N+](C)c1ccccc1)OCCCS(=O)(=O)[O-])c1ccccc1	5.6*	0	1	-3	0
COCc1cc(C)nc(SCc2ccc([N+](=O)[O-])cc2)c1C#N	-2	4.6*	-1	-3	0
COc1ccccc1-c1ccc2c(c1)[C@@H]1C[C@H]3[C@@H](CN1CC2)[C@H](C)ON3C	-2	/	-1	0	0
COc1ccc2oc(C(=O)OCC(=O)N3CCCCC3)c(C)c2c1	0	4.9*	1	3	2
O=[N+]([O-])c1cc2c(cc1CN1CCN(CCOCCO)CC1)OCO2	-1	4.4*	-1	-1	0
O=C(/C=C/[C@H]1O[C@@H](n2ccc(=O)[nH]c2=O)[C@H](O)[C@@H]1O)NCc1ccc2c(c1)OCO2	-2	/	0	2	-1
CC(c1ccco1)N(C(=O)C12CC3(C)CC(C)(CC(C)(C3)C1)C2)c1ccccn1 (centres undefined)	-2	5.4*	-1	0	0
CC(C)Oc1cc(F)ccc1-c1cc(C(=O)Nc2cccc(C(F)(F)F)c2)[nH]n1	-2	/	-1	1	-2
Nc1[nH]c(C(=O)c2ccccc2)c(-c2cccc3ccccc23)c1C(=O)NCc1ccc(F)c(F)c1	0	/	-1	1	0
Nc1ccc(Oc2cc(N)cc(Oc3ccccc3)c2)cc1	4	4.6*	-1	5	1
Cc1c(-n2c(O)c(C3=c4ccccc4=NC3=O)sc2=O)c(=O)n(-c2ccccc2)n1C	2	0	1.1*	0	1
SMILES	hcDAF-12 act	DAX1 inh-1	ssDAF12 agonist	hgDAF12 agonist	DAX1 inh-2
COc1ccc(Nc2cc(Nc3ccccc3)ncn2)cc1	6.0*	1	0	6	1
CC1=NN(C(N)=S)C(=O)C1N=Nc1cccc(Cl)c1 (centres undefined)	6.1*	1	1	7	1
CC(=O)Nc1cc(C)c2nc(NC(C)=O)sc2c1	0	8.3*	-1	1	1
C/C(=N/NC(=O)c1ccc(C(C)(C)C)cc1)c1cccnc1	0	/	0	2	0
CC(C)(C)c1csc(NC(=O)Nc2ccccc2)n1	3	1	-1	12*	2
COc1ccccc1-c1ccc(Nc2cccc(C(C)=O)c2)nn1	1	1	-2	4	0
CCOC(=O)N1CCN(S(=O)(=O)c2ccc(C(=O)N(CCN(C)C)c3nc4ccc(Cl)cc4s3)cc2)CC1	3	0	-1	1	3
CN(C)c1ccc(S(=O)(=O)NCC(=O)N2CCN(S(=O)(=O)c3cccc(F)c3)CC2)cc1[N+](=O)[O-]	0	0	-1	-2	1
C[C@@H]1CN([C@H](C)CO)S(=O)(=O)c2ccc(C#Cc3ccccc3)cc2O[C@H]1CN(C)C(=O)Nc1ccc2c(c1)OCO2	-5	-1	-2	-2	-2
CCC(c1nnc(SCc2nc3ccccc3s2)n1Cc1ccccc1)N(C)C (centres undefined)	5.7*	0	0	2	2
CCCCNC(=O)C[C@H]1C[C@@]2(C(=O)OC)C(=C[C@H](C(C)C)O[C@@H]2C2CC2)N(Cc2ccccc2)C1=O	-1	/	-1	0	1
COC(=O)[C@]12CCCCC=C1N(Cc1cccc3ccccc13)C(=O)[C@H](CC(=O)NCc1cccs1)C2	3	/	-1	7	0
Oc1ccc(/C=N/N2CCCCC2)c(O)c1O	-6	0	-1	-3	0
Cc1cc(C)n(-c2cc(N3CCN(S(=O)(=O)c4ccc(C)c(C)c4)CC3)ccc2[N+](=O)[O-])n1	2	5.4*	-1	-1	0
COC(=O)c1scc(C)c1N/N=C(\C)c1ccc(F)cc1	4	0	1.0*	1	1
COc1ccc(NC(=O)Nc2cc(C)ccc2F)cc1	2	1	0	10	3.9*
Cc1nc2sc(C(=O)NC3CC3)c(N)c2c(C)c1Cl	4	/	0.9*	8	1
CC(=O)Nc1ccc(NC(=O)CSc2ccc(C)cc2)cc1	-1	0	-1	1	0
Cn1c(=O)c(-c2ccccc2N)nc2ccccc21	6.3*	0	0	2	0
CCOC(=O)Cn1nnnc1C(C(C)C)N(Cc1cccs1)Cc1cc2cc(C)ccc2[nH]c1=O (centres undefined)	0	4.3*	-2	-1	-1
CCOCC(=O)Nc1nc2ccccc2s1	3	1	0	10	1
CCCCNC(=O)C[C@H]1C(=O)N(CCCOC)C2=CCCCC[C@]21C(=O)OC	0	/	-1	-5	1
COc1ccc(Nc2ccc([N+](=O)[O-])cc2[N+](=O)[O-])cc1	-1	6.3*	-2	-1	0
O=C(CSc1nccc(-c2cccs2)n1)Nc1cccc(Cl)c1Cl	2	1	1.1*	1	0
CCOc1ccc(NC(=O)CN2C(=O)c3cccc4cccc2c34)cc1	4	/	0	12*	3
Fc1ccc2[nH]c3c(Cl)ncnc3c2c1	5	-1	1.0*	2	1
O=C(COC(=O)Cn1cnc2ccccc2c1=O)Nc1ccc(Cl)cc1	1	-1	0	0	-1
